Results published in PubChem BioAssay (NCI).
About 83,000 compounds went through this panel and 20% of them were active in at least one assay; those are over-represented in the sample as a whole.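 For each line, cells grew in 96-well plates with the test compound present at a single concentration for 48 hours.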 Unmarked numbers belong to inactive results. Active and inactive are the calls of the source. How the source made its calls: active means growth percent below 10; inactive means the rest.

Key:
Assay in all cases: NCI-60 one-dose screen, 48 h (100 = growth as untreated, 0 = no growth, -100 = all killed)
Conditions in all cases: 10 µM unless noted
[1] = tested on: DU-145 prostate
[2] = tested on: K-562 leukemia
[3] = tested on: MALME-3M melanoma
[4] = tested on: MDA-MB-231 breast
[5] = tested on: RXF 393 renal
[6] = tested on: SF-268 CNS
[7] = tested on: SF-295 CNS
[8] = tested on: SF-539 CNS
[9] = tested on: UACC-257 melanoma
[10] = tested on: M14 melanoma
[11] = tested on: HCT-15 colon
[12] = tested on: HT29 colon
[13] = tested on: SNB-75 CNS
[14] = tested on: SNB-19 CNS
[15] = tested on: U251 CNS
[16] = tested on: PC-3 prostate
[17] = tested on: SK-MEL-5 melanoma
[18] = tested on: UACC-62 melanoma
[19] = tested on: LOX IMVI melanoma
[20] = tested on: SK-MEL-28 melanoma

SMILES	growth [1]	growth [2]	growth [3]	growth [4]	growth [5]	growth [6]	growth [7]	growth [8]	growth [9]	growth [10]	growth [11]	growth [12]	growth [13]	growth [14]	growth [15]	growth [16]	growth [17]	growth [18]	growth [19]	growth [20]
Cc1ccc(-c2nc(C(Cl)Cl)nc3cc(C)nn23)cc1	-12.6% (active)	11.2%	-12.2% (active)	8.58% (active)	-66% (active)	21.4%	17.8%	35.1%	55.8%	-9.67% (active)	-2.36% (active)	3.2% (active)	-11.5% (active)	25.1%	4.27% (active)	44.9%	44.8%	59.5%	52%	38.4%
C=C(CN1CC=CCC1)[C@@H]1CC[C@]2(CO)CC[C@]3(C)[C@H](CC[C@@H]4[C@@]5(C)CC[C@H](O)C(C)(C)[C@@H]5CC[C@]43C)[C@@H]12	106%	77%	101%	116%	106%	101%	102%	91.1%	111%	96.1%	92.2%	55.3%	108%	99.8%	88.3%	77.5%	96.2%	98%	99.8%	101%
COC(=O)C1=C(C(=O)Nc2cccnc2)C2OC1(C(Cc1ccccc1)Oc1ccccc1)C1OC21 (stereo not given)	72.8%	-48.4% (active)	-74.7% (active)	59.8%	59.1%	86.5%	100%	72%	79.1%	11.7%	14.4%	59.1%	88.7%	102%	101%	69.6%	107%	69.7%	80.7%	-75.4% (active)
CCN1C(=O)N(CC)C2C1NN=C1SCC(=O)N12 (stereo not given)	101%	47.9%	77%	59.4%	107%	98.6%	100%	92.9%	22.2%	85%	82%	59.5%	85.8%	97%	107%	94%	101%	85.8%	107%	96.6%
COc1cc2c(/C=C3\C(=O)Nc4ccccc43)c(C(=O)O)[nH]c2cc1C	118%	103%	99.5%	87.9%	107%	96.6%	101%	101%	106%	105%	105%	89.8%	66.3%	113%	96.4%	79.8%	109%	84.3%	92.7%	81.6%
COc1ccc(C2CC(c3ccc4c(c3)OCO4)=Nc3c(N)ncnc3N2)cc1 (stereo not given)	141%	99.6%	106%	90.1%	84.3%	93.3%	168%	110%	107%	105%	94.3%	106%	86.6%	88.8%	101%	98.6%	87.8%	90.3%	101%	112%
O=C(CCCCl)NNc1nccc(Nc2ccc(S(=O)(=O)Nc3ccncc3)cc2)n1	103%	111%	108%	116%	117%	95.9%	96.7%	102%	96.3%	97.7%	103%	102%	93.2%	106%	103%	93%	105%	102%	98%	107%
N=C(N)SCc1cccc2c(CSC(=N)N)cccc12	107%	103%	102%	98.6%	113%	97.2%	113%	100%	95.9%	105%	108%	108%	91.7%	93.5%	89.2%	97.4%	109%	96.6%	97.7%	109%
